Source: PubChem
Only some compounds are listed: those with a hit (about 18% of all), similar ones and a draw of the others.
TGFb inhibitor = blocks TGF-b signaling; Potency, µM (series often up to 46.1 µM), inactives show at the highest dose activity, negative = inhibition, most hits filed as inhibitors; 410,000 tested, 1.2% active; HepG2 CAGA-GFP TGF-b/SMAD3 reporter, GFP fluorescence, 18 h; TGF-beta stimulated, 500 pg/mL final; note: potency is the fitted concentration of half-maximal effect; % is set by controls: 0 for no effect and ±100 for the full control effect; nearly all actives have a fitted effect of over 65% in size
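Using HEPG2 CAGA-GFP reporter cells at 1000 cells/well, we pinned test compounds, stimulated with recombinant TGF-beta (500 pg/mL final) and measured total well GFP after 18 h.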
DT40 TDP1 CPT = DT40-hTDP1 cell growth loss with CPT; chicken DT40 Tdp1-/-;hTDP1 cells + 20 nM CPT, ATP luminescence, 48 h; Potency, µM (doses to about 46.2 µM), inactives show top-dose activity change, negative = growth inhibition, usual class: inhibitors; 420,000 tested, 12% active; note: potency is the fitted concentration of half-maximal effect; % is set by controls: 0 for no effect and ±100 for the full control effect; nearly all actives have a fitted effect of over 55% in size
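Chicken DT40 Tdp1-/- cells stably complemented with human TDP1 were seeded at 400 cells/well in medium containing 20 nM camptothecin, exposed to pin-transferred compounds, and grown at 37 °C for at least 48 hr. Viability was read as ATP luminescence.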
IL-1B inflam inh = inhibitors of inflammasome signaling (IL-1 beta secretion). THP-1 LPS/ATP IL-1B secretion, AlphaLISA, 16 h; stronger effect = lower value. activity change, % at 57.5 µM. 360,000 tested, 4.7% active. AID 743279; in the data active = activity change below about -50%; inconclusive = mostly about -30% to -49%; note: % is set by controls: 0 for no effect and ±100 for the full control effect
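THP-1 cells pretreated 1 hr with compounds (up to 57.5 uM final), then stimulated with LPS (250 ng/mL final) plus ATP (1.25 mM final); secreted IL-1B measured by AlphaLISA after 16 hr, decreased signal indicating inhibition.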
DT40 TDP1 no CPT = qHTS for Inhibitors of human tyrosyl-DNA phosphodiesterase 1 (TDP1): qHTS in cells in absence of CPT | Potency, µM (top dose mostly 46.2 µM), without a hit: top-dose activity change, negative = growth inhibition, hits mostly inhibitors | 420,000 tested, 15% active | DT40 Tdp1-/- hTDP1 cells, no CPT, ATP luminescence, 48 h; note: potency is the fitted concentration of half-maximal effect; % is set by controls: 0 for no effect and ±100 for the full control effect; nearly all actives have a fitted effect of over 55% in size
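Seeded 400 DT40-hTDP1 cells/well (vehicle DMSO, no 20 nM CPT); pinned compounds; ≥48 hr at 37 °C; CellTiter-Glo luminescence as viability measure.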
TDP1 block = inhibitors of human tyrosyl-DNA phosphodiesterase TDP1; Q9NUW8; recombinant TDP1, AlphaScreen DNA substrate cleavage; Potency, µM (titrated, usually from 130 µM), without a hit: top-dose activity change, negative = inhibition, most hits filed as inhibitors; 350,000 tested, 0.28% active; AID 485290; note: potency is the fitted concentration of half-maximal effect; % is set by controls: 0 for no effect and ±100 for the full control effect; nearly all actives have a fitted effect of over 40% in size
Target sequence (Q9NUW8 whole entry, looked up): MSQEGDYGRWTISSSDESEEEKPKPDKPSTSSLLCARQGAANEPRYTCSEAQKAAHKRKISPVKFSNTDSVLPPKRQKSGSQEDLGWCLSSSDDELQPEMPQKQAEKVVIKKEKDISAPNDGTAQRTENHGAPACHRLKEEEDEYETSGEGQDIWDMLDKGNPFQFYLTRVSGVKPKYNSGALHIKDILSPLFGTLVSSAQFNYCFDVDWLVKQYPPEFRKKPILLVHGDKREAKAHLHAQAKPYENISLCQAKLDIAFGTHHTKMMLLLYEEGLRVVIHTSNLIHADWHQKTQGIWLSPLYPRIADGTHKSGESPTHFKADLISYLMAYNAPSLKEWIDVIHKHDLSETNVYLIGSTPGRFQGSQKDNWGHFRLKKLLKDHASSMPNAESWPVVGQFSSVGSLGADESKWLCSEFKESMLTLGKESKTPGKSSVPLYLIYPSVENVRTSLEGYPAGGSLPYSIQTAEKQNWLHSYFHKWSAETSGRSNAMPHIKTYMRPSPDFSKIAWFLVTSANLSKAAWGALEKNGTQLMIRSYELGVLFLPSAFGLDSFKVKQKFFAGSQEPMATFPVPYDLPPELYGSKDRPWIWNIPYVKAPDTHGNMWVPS
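Recombinant human Tdp1 (E. coli-expressed, 1 nM final) preincubated with compounds 15 min at room temperature, then 5'-biotin/3'-phosphotyrosine-FITC DNA substrate (15 nM final) added for 5 min. AlphaScreen beads (10 ug/ml final) added 10 min; cleavage lowers signal.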
HepG2 viability = kills HepG2 cells in TGF-b inhibitor counter-screen; 410,000 tested, 0.76% active; Potency, µM (series often up to 46.1 µM), inactives show at the highest dose activity change, negative = cytotoxicity, most hits filed as cytotoxic; HepG2 CAGA-GFP viability, ATP luminescence, 18 h; note: potency is the fitted concentration of half-maximal effect
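HepG2 CAGA-GFP cells (1000/well, DMEM with 1% FBS) received compound, then TGF-beta at 500 pg/mL final, and were incubated 18 hours at 37 degrees C. Viability was read by CellTiter-Glo luminescence. Media-only wells were set as complete cell-killing and DMSO as no toxicity.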
Active calls of the source: *; ? = inconclusive; . = no result shown; [ ] = another dose, or the depositor's remark. Unless noted, calls come from the whole dose curve; as a rule, active = well fitted curve in the direction sought with a large enough effect; inconclusive = small, poorly fitted or top-dose-only effect, or another doubt; inactive = no such curve, though single readings can be large; an effect the other way counts as inactive or inconclusive.

SMILES	TGFb inhibitor	DT40 TDP1 CPT	IL-1B inflam inh	DT40 TDP1 no CPT	TDP1 block	HepG2 viability
CCOC(=O)C1=C(C)Nc2sc(C(=O)c3ccc(F)cc3)c(N)c2C1c1ccc(C(=O)OC)cc1 (centres undefined)	0.9%	18.4µM*	-10.2	11.6µM*	2.6%	9.6%
CC(C)C[C@@H](CSc1ccccc1)N1CCN(CC(C)C)CCC1=O	-3.2%	29.1µM*	-3.6	14.1µM*	.	-30.0%
CCN(CC)CCC(c1cc(OC)c(OC)c(OC)c1)c1c(O)cc(OC)cc1OC (centres undefined)	2.9%	?	21.2	?	6.2%	2.8%
O=C(COc1ccccc1)N1CCN(c2ccc([N+](=O)[O-])c(N3CCCCC3)c2)CC1	?	?	-52.6*	?	3.9%	-2.6%
O=C(Nc1ncccc1O)c1ccc2c(c1)OCCO2	-0.1%	23.1µM*	11.5	14.6µM*	0.6%	-8.8%
COc1cc2c(cc1OC)CN(C(=O)/C=C/c1ccc(F)cc1)CC2	-0.6%	?	-13.2	?	10.8%	4.7%
CCO[C@@H]1OC(C(=O)NCc2nc3ccccc3[nH]2)=C[C@H](c2coc3ccccc3c2=O)[C@H]1CCCO	?	-29.3%	-5.2	-12.4%	.	-5.9%
CCc1ccc(S(=O)(=O)c2cn(Cc3ccc(OC)cc3)c3cc(OC)c(OC)cc3c2=O)cc1	-4.7%	?	.	?	1.3%	2.4%
O=C(CCl)N1CCN(S(=O)(=O)c2ccc3c(c2)CCC3)CC1	?	2.31µM*	-66.7*	0.651µM*	1.0%	-113.9%
CCc1nc2ccc(C(=O)Nc3ccc(OC)c(OC)c3)cn2c1N(C)Cc1nccs1	-0.7%	14.6µM*	-22.9	?	.	-25.2%
CCn1cc(C(=O)NCCc2ccc(Cl)cc2)c(=O)c2cc(S(=O)(=O)N3CCCCCC3)ccc21	22.2%	-11.6%	.	1.0%	0.0%	0.0%
Cc1cccc(CCNC(=O)CCc2c(C)nc3c4c(C)cc(C)nc4nn3c2C)c1	.	?	.	-16.7%	2.5%	-9.0%
COC(=O)CSc1ncc2c(n1)-c1ccccc1N(Cc1cccc(F)c1)S2(=O)=O	15.2%	11.5%	.	4.0%	7.9%	5.8%
COc1ccc(CNc2nc3ccccc3c3nc(-c4ccccc4)nn23)cc1	?	-8.5%	.	11.6µM*	-2.9%	-14.5%
CCCNC(=O)C(C)n1nc(C)c2c(C)n(-c3ccccc3)nc2c1=O (centres undefined)	-3.2%	-0.4%	.	7.9%	-8.5%	5.6%
C[C@@H]1CN([C@@H](C)CO)C(=O)c2cc(C#Cc3cccc(F)c3)cnc2O[C@@H]1CN(C)CC1CCOCC1	0.7%	16.4µM*	?	?	.	-44.8%
COc1ccc(-c2csc(NC(=O)c3ccc(OCC(=O)N4CCOCC4)c(OC)c3)n2)cc1	18.8%	7.31µM*	-79.4*	10.3µM*	0.6%	9.0%
Cc1cc2c(cc1S(=O)(=O)N(C)Cc1ccccc1)OCC(=O)N2	-18.6%	6.5%	8.3	-26.5%	.	-24.0%
Cc1ccc(C)c(Nc2nc3nonc3nc2Nc2cccc(C)c2C)c1	6.31µM*	3.66µM*	.	2.91µM*	4.7%	-44.7%
CS(=O)(=O)C1=NSC2=NC(=O)/C(=C\c3ccc(OC(=O)c4ccco4)c(Br)c3)C(=N)N21	20.4%	2.7%	3.6	?	5.4%	-5.0%
NC(N)=NC(N)=Nc1cccc2ccccc12	16.4%	?	-6.8	?	.	9.3%
CCc1nc2ccc(C(=O)NCc3cccs3)cn2c1N(C)Cc1nccs1	-4.3%	?	-53.8*	20.6µM*	.	-25.1%
N#Cc1cccc(NC(=O)N2CCC3(CC2)CCN(C(=O)c2csnn2)CC3)c1	.	0.0%	.	-21.5%	.	.
Cc1noc(C)c1COc1ccc(C(=O)OCC(=O)Nc2ccc3c(c2)OCO3)cc1	19.4%	-6.3%	-29.9	-26.2%	2.0%	-4.6%
CCOC(=O)c1ccc(NC(=S)N2CCSC2c2c(F)cc(F)cc2F)cc1 (centres undefined)	?	23.1µM*	-18.0	25.9µM*	6.7%	-25.7%
SMILES	TGFb inhibitor	DT40 TDP1 CPT	IL-1B inflam inh	DT40 TDP1 no CPT	TDP1 block	HepG2 viability
COc1ccc(CN(C)C(=O)/C=C/[C@H]2O[C@@H](n3cc(C)c(=O)[nH]c3=O)C[C@@H]2O)cc1OC	-4.8%	3.6%	-10.5	-0.4%	.	-12.5%
CCOc1ccc(NC(=O)C2CCN(c3nnc(-n4c(C)ccc4C)s3)CC2)cc1	.	23.1µM*	.	13µM*	-2.5%	-19.0%
COc1cc(/C=C/C(=O)N2CCN(c3ccccn3)CC2)cc(OC)c1OC	-5.2%	?	0.0	23.1µM*	4.5%	-6.4%
Cn1c(SCC(=O)NCc2ccc3c(c2)OCO3)nc2scc(-c3cccs3)c2c1=O	-9.3%	?	22.4	?	2.1%	-27.7%
CCc1nnc(NC(=O)CSc2nccn2Cc2ccc(C)cc2)s1	-14.9%	-22.9%	.	-24.4%	0.0%	-4.1%
CCCc1c(C)c2cccc(C)c2[nH]c1=O	-5.2%	?	-17.4	?	2.0%	-2.2%
CCN(c1ccccc1)S(=O)(=O)c1cc2c3c(c1)CCN3C(=O)CC2	.	.	.	.	-3.1%[0.505 µM]	.
C[C@H]1CN([C@@H](C)CO)C(=O)Cc2cc(NC(=O)CCC(F)(F)F)ccc2O[C@H]1CN(C)S(=O)(=O)c1ccc(Cl)cc1	?	5.17µM*	50.2	?	-0.1%	1.5%
Cc1nn(-c2ccc(N3CCCC3)nn2)c(C)c1CCC(=O)NCc1ccc(OC(C)C)cc1	-11.0%	?	.	?	1.9%	-4.5%
CC1=CC2=C(C=O)C(=O)C(C)(O)C(O)C2=CO1 (centres undefined)	2.2%	?	-61.7*	?	.	-10.7%
O=C(NCC1CCCO1)c1ccccc1-c1nc(-c2ccc(Cl)cc2)no1 (centres undefined)	-15.4%	18.4µM*	-27.4	18.4µM*	2.1%	-4.3%
Cc1cccc(CNC(=O)c2ccc3oc(=O)n(Cc4ccccc4)c3c2)c1	-6.0%	?	.	?	1.2%	2.6%
